{"source": "PubChem BioAssay", "note": "Several values for one entry are separate records, joined by “and”; a condition that tells them apart may be missing. Equal entries are not always repeated. Activity calls are given as the source filed them. How the calls were made is not given here."}
{"test": "inhibition of Brca1/Bard1 split-luciferase complementation, confirmation, counter-screen for Mdm2/MdmX interaction inhibitor project, luminescence, single concentration (AID 504668)", "conditions": "Brca1/Bard1 bimolecular luciferase complementation counterscreen, at 8 µM, stronger effect = higher value"}
{"smiles": "CSc1nc2nccc(/C=C\\c3ccccc3)n2n1", "inhibition": "23.7% (active)"}
{"smiles": "Cn1cc(C(=O)N/N=C/c2c(O)ccc3ccccc23)ccc1=O", "inhibition": "27% (active)"}
{"smiles": "CCOc1cc(NC(=O)c2ccco2)c(OCC)cc1NC(=O)COc1ccccc1C", "inhibition": "33.4% (active)"}
{"smiles": "c1ccc(CCc2nn3c(-c4ccncc4)nnc3s2)cc1", "inhibition": "33.7% (active)"}
{"smiles": "Cc1ncc(CO)c(/C=N/Nc2ccc(C(F)(F)F)cn2)c1O", "inhibition": "33.8% (active)"}
{"smiles": "COC(=O)C1=C(C)NC(C)=C(C(=O)OC)C1c1ccccc1[N+](=O)[O-]", "inhibition": "28% (active)"}
{"smiles": "CCC(C)NCC(=O)Nc1ccc(-c2nc3cc(NC(=O)CNC(C)CC)ccc3o2)cc1", "note": "(centres undefined)", "inhibition": "35.6% (active)"}
{"smiles": "C/C(=N\\NC(=O)c1ccc(Cl)c(Cl)c1)c1ccccn1", "inhibition": "25.9% (active)"}
{"smiles": "Cc1ccc(OC(F)F)c(NC(=O)Nc2cccc(C(F)(F)F)c2)c1", "inhibition": "23.7% (active)"}
{"smiles": "COC(=O)c1ccc2nc(NC(=O)CCS(=O)(=O)c3ccccc3)sc2c1", "inhibition": "27.4% (active)"}
{"smiles": "Cc1csc2nc(O)c(C(=O)NC3CCCCC3)c(=O)n12", "inhibition": "35% (active)"}
{"smiles": "N=c1n(CCN2CCCCC2)c2ccccc2n1CC(O)c1cccc(Br)c1", "note": "(centres undefined)", "inhibition": "34.4% (active)"}
{"smiles": "Oc1c(CN2CCN(c3ccccn3)CC2)cc(Cl)c2cccnc12", "inhibition": "28% (active)"}
{"smiles": "COc1ccc(Cl)cc1NC(=O)c1nnn(CC(=O)Nc2ccc(OC)c(OC)c2)c1N", "inhibition": "31.7% (active)"}
{"smiles": "O=C(N/N=C(\\Cc1ncc[nH]1)c1ccccc1)c1ccccc1", "inhibition": "24.8% (active)"}
{"smiles": "COc1ccc2cc1Oc1ccc(cc1)C[C@H]1c3c(cc4c(c3Oc3cc5c(cc3OC)CCN(C)[C@@H]5C2)OCO4)CCN1C", "inhibition": "31.6% (active)"}
{"smiles": "CCN(C[C@H]1N[C@@](CC)(C(=O)OC)[C@H]2C(=O)N(Cc3ccccc3)C(=O)[C@@H]12)S(=O)(=O)c1ccc(-c2ccccc2)cc1", "inhibition": "34% (active)"}
{"smiles": "COc1ccc(C(=O)C(CCCCC(CN(C)C)C(=O)c2ccc(OC)cc2)CN(C)C)cc1", "note": "(centres undefined)", "inhibition": "30.7% (active)"}
{"smiles": "Cc1cccc(Cn2nc(C(C)(C)C)cc2C(=O)Nc2ccc(F)cc2)c1", "inhibition": "31.2% (active)"}
{"smiles": "CCOc1ccccc1CNC(=O)c1cc2oc3ccccc3c2n1C", "inhibition": "26.3% (active)"}
{"smiles": "N#CCSc1nc2c(sc(=S)n2Cc2ccco2)c(=O)n1-c1ccc(F)cc1", "inhibition": "31.6% (active)"}
{"smiles": "COc1ccc(C2=Nn3c(nnc3-c3ccccc3F)SC2)cc1OC1CCCC1", "inhibition": "28.6% (active)"}
{"smiles": "O=C(CCCN1C(=O)/C(=C/c2cccc(Br)c2)SC1=S)Nc1ccccn1", "inhibition": "31% (active)"}
{"smiles": "Cc1ccc(NC(=O)c2cc3ccccc3oc2=O)cc1S(=O)(=O)N(C)C", "inhibition": "25.9% (active)"}
{"smiles": "O=C(Nc1nc(-c2ccccn2)cs1)c1ccc(Cl)s1", "inhibition": "24.4% (active)"}
{"smiles": "O=C(Nc1nc(-c2ccccc2)cs1)c1ccccc1NS(=O)(=O)c1ccc(F)cc1", "inhibition": "25.5% (active)"}
{"smiles": "CC(C)c1cccc(O)c(=O)c1", "inhibition": "27.6% (active)"}
{"smiles": "O=C(/C=C/c1c(F)cccc1Cl)c1ccc(O)cc1", "inhibition": "32.3% (active)"}
{"smiles": "CCN(CC)CCNC(=O)c1ccc(NC(=O)c2cn(-c3ccc(F)cc3)nc2-c2cccc(OC)c2)cc1", "inhibition": "27.9% (active)"}
{"smiles": "FC(F)(F)c1cccc(NC(=S)N(CCCN2CCCC2)Cc2cccn2Cc2ccc(Cl)cc2)c1", "inhibition": "30.3% (active)"}
{"smiles": "CC1=[N+](C)c2ccc3ccccc3c2C1(C)C", "inhibition": "28.2% (active)"}
{"smiles": "CC(=O)NC(c1cc(Cl)c2cccnc2c1O)C1CC1", "note": "(centres undefined)", "inhibition": "33.4% (active)"}
{"smiles": "O=C(CCS(=O)(=O)c1ccc(F)cc1)Nc1nc(-c2ccncc2)cs1", "inhibition": "34.2% (active)"}
{"smiles": "Cc1cccc(NC(=O)Nc2cccc(Oc3c(F)c(F)c(F)c(F)c3F)c2)c1", "inhibition": "32.5% (active)"}
{"smiles": "CC1=NNC(=O)/C1=C\\c1cn(-c2ccccc2)nc1-c1cccs1", "inhibition": "25.7% (active)"}
{"smiles": "COc1cc(/C=C/[N+](=O)[O-])ccc1OCc1cccc(C(=O)O)c1", "inhibition": "35.1% (active)"}
{"smiles": "O=C(CCCl)Nc1nc2c(s1)CCc1ccccc1-2", "inhibition": "24.6% (active)"}
{"smiles": "C1CCC(C(CC2CCCCN2)C2CCCCC2)CC1", "note": "(centres undefined)", "inhibition": "35.2% (active) and 23.8% (active)"}
{"smiles": "O=C(Nc1ccc(Cl)cc1)Nc1ccc(N2CCCC2)c(S(=O)(=O)Nc2ccccc2Cl)c1", "inhibition": "24% (active)"}
